{"source": "the supplement of paper PMC9925115", "key": {"FLX1": {"system": "FLX1", "test": "cell viability z-score within plate (CellTiter-Glo), mean of 3 biological replicates; higher = higher viability relative to plate (less growth inhibition)", "settings": "2 µM; time (hr): 120", "procedure": "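FLX1 fibrolamellar carcinoma cells (DNAJB1-PRKACA fusion), 600 cells/well in 384-well plates, treated with a Selleck kinase inhibitor library (L1200) at 2 uM for 5 days (120 hr); viability by CellTiter-Glo. A z-score was computed within each plate and averaged over three biological replicates.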"}, "[1]": {"system": "FLX1 + dox-induced PRKAR1A G325D", "test": "difference in log2 fold change of viability vs plate median (dox-induced PRKAR1A G325D minus uninduced); higher = compound less effective when PKA is inhibited", "settings": "concentration: not stated (2 or 5 uM); 5 days", "procedure": "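For each plate a log2 fold change vs the plate median was derived, and the values without dox were subtracted from those with dox, averaged over three biological replicates.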"}}, "note": "Where a name gives a salt, the structure may show the parent alone. ± gives the uncertainty stated by the source.", "data": [{"compound": "Cc1ccc(C(=O)Nc2cccc(C(F)(F)F)c2)cc1Nc1nc(-c2cccnc2)nc2c1cnn2C", "values": [{"measurement": "cell viability z-score within plate", "setting": "FLX1", "result": "-0.436 ± 0.34"}, {"measurement": "difference in log2 fold change of viability", "setting": "[1]", "result": 0.868}]}, {"compound": "O=C(NOC[C@H](O)CO)c1ccc(F)c(F)c1Nc1ccc(I)cc1F", "values": [{"measurement": "cell viability z-score within plate", "setting": "FLX1", "result": "-1.16 ± 0.84"}, {"measurement": "difference in log2 fold change of viability", "setting": "[1]", "result": -1.04}]}, {"compound": "CCN1CCN(Cc2ccc(Nc3ncc(F)c(-c4cc(F)c5nc(C)n(C(C)C)c5c4)n3)nc2)CC1", "values": [{"measurement": "cell viability z-score within plate", "setting": "FLX1", "result": "0.939 ± 0.8"}, {"measurement": "difference in log2 fold change of viability", "setting": "[1]", "result": -0.0976}]}, {"compound": "CN(C)Cc1cccc(N/C(=C2\\C(=O)Nc3cc(C(N)=O)ccc32)c2ccccc2)c1", "values": [{"measurement": "cell viability z-score within plate", "setting": "FLX1", "result": "-0.208 ± 0.31"}, {"measurement": "difference in log2 fold change of viability", "setting": "[1]", "result": -0.409}]}, {"compound": "CCOc1cc(C(=O)N2CCC(N3CCN(C)CC3)CC2)ccc1Nc1ncc2c(n1)N(C1CCCC1)c1ccccc1C(=O)N2C", "values": [{"measurement": "cell viability z-score within plate", "setting": "FLX1", "result": "0.444 ± 0.17"}, {"measurement": "difference in log2 fold change of viability", "setting": "[1]", "result": 0.00328}]}, {"compound": "CNC(=O)CN1CCC(Oc2cc3c(Nc4cccc(Cl)c4F)ncnc3cc2OC)CC1", "note": "[Sapitinib (AZD8931)]", "values": [{"measurement": "cell viability z-score within plate", "setting": "FLX1", "result": "0.472 ± 0.47"}, {"measurement": "difference in log2 fold change of viability", "setting": "[1]", "result": -0.745}]}, {"compound": "Cn1c(Nc2ccc(C(F)(F)F)cc2)nc2cc(Oc3ccnc(-c4ncc(C(F)(F)F)[nH]4)c3)ccc21", "values": [{"measurement": "cell viability z-score within plate", "setting": "FLX1", "result": "0.193 ± 0.26"}, {"measurement": "difference in log2 fold change of viability", "setting": "[1]", "result": -0.588}]}, {"compound": "COc1cc(OC)c(/C=C/S(=O)(=O)Cc2ccc(OC)c(NCC(=O)O)c2)c(OC)c1", "values": [{"measurement": "cell viability z-score within plate", "setting": "FLX1", "result": "0.00703 ± 0.25"}, {"measurement": "difference in log2 fold change of viability", "setting": "[1]", "result": 0.2}]}, {"compound": "CC[C@H](Nc1ncnc2[nH]cnc12)c1nc2cccc(F)c2c(=O)n1-c1ccccc1", "note": "[Idelalisib (CAL-101, GS-1101)]", "values": [{"measurement": "cell viability z-score within plate", "setting": "FLX1", "result": "0.166 ± 0.22"}, {"measurement": "difference in log2 fold change of viability", "setting": "[1]", "result": 0.00653}]}, {"compound": "O=C(O)c1ccc(Nc2ncc3c(n2)-c2ccc(Cl)cc2C(c2c(F)cccc2F)=NC3)cc1", "values": [{"measurement": "cell viability z-score within plate", "setting": "FLX1", "result": "1.2 ± 0.42"}, {"measurement": "difference in log2 fold change of viability", "setting": "[1]", "result": -0.0396}]}, {"compound": "CNC(=O)c1cccc(-c2ccc3c(N4CCOC[C@@H]4C)nc(N4CCOC[C@@H]4C)nc3n2)c1", "note": "[Vistusertib (AZD2014)]", "values": [{"measurement": "cell viability z-score within plate", "setting": "FLX1", "result": "-0.936 ± 1.4"}, {"measurement": "difference in log2 fold change of viability", "setting": "[1]", "result": 0.675}]}, {"compound": "O=C(c1cccc(Cl)c1F)N1CCN(Cc2cccc(Nc3nccs3)n2)CC1", "values": [{"measurement": "cell viability z-score within plate", "setting": "FLX1", "result": "-0.394 ± 0.96"}, {"measurement": "difference in log2 fold change of viability", "setting": "[1]", "result": -0.738}]}, {"compound": "CC(C)NC[C@@H](C(=O)N1CCN(c2ncnc3c2[C@H](C)C[C@H]3O)CC1)c1ccc(Cl)cc1", "note": "[Ipatasertib (GDC-0068)]", "values": [{"measurement": "cell viability z-score within plate", "setting": "FLX1", "result": "1.05 ± 0.14"}, {"measurement": "difference in log2 fold change of viability", "setting": "[1]", "result": 0.54}]}, {"compound": "Cc1ccc(Nc2nccc(N(C)c3ccc4c(C)n(C)nc4c3)n2)cc1S(N)(=O)=O", "note": "[Pazopanib]", "values": [{"measurement": "cell viability z-score within plate", "setting": "FLX1", "result": "-0.34 ± 0.86"}, {"measurement": "difference in log2 fold change of viability", "setting": "[1]", "result": 0.0453}]}, {"compound": "OCCn1cc(-c2ccc3c(c2)CC/C3=N\\O)c(-c2ccncc2)n1", "values": [{"measurement": "cell viability z-score within plate", "setting": "FLX1", "result": "0.788 ± 0.054"}, {"measurement": "difference in log2 fold change of viability", "setting": "[1]", "result": 0.00993}]}, {"compound": "NCC(=O)Nc1ccc(-n2nc(C(F)(F)F)cc2-c2ccc3c(ccc4ccccc43)c2)cc1", "values": [{"measurement": "cell viability z-score within plate", "setting": "FLX1", "result": "0.225 ± 0.2"}, {"measurement": "difference in log2 fold change of viability", "setting": "[1]", "result": 0.186}]}, {"compound": "COc1cc(Nc2c(C#N)cnc3cc(OCCCN4CCN(C)CC4)c(OC)cc23)c(Cl)cc1Cl", "note": "[Bosutinib (SKI-606)]", "values": [{"measurement": "cell viability z-score within plate", "setting": "FLX1", "result": "0.309 ± 0.56"}, {"measurement": "difference in log2 fold change of viability", "setting": "[1]", "result": -0.235}]}, {"compound": "COc1ccc(-c2ccc3c(N4CCOCC4)nc(N4C[C@@H](C)O[C@@H](C)C4)nc3n2)cc1CO", "values": [{"measurement": "cell viability z-score within plate", "setting": "FLX1", "result": "0.495 ± 0.19"}, {"measurement": "difference in log2 fold change of viability", "setting": "[1]", "result": 0.463}]}, {"compound": "C[C@@H](NC(=O)c1ncnc(N)c1Cl)c1ncc(C(=O)Nc2cc(C(F)(F)F)c(Cl)cn2)s1", "values": [{"measurement": "cell viability z-score within plate", "setting": "FLX1", "result": "0.647 ± 0.28"}, {"measurement": "difference in log2 fold change of viability", "setting": "[1]", "result": -0.193}]}, {"compound": "CS(=O)(=O)N1CCN(Cc2cc3nc(-c4cccc5[nH]ncc45)nc(N4CCOCC4)c3s2)CC1", "note": "[Pictilisib (GDC-0941)]", "values": [{"measurement": "cell viability z-score within plate", "setting": "FLX1", "result": "1.08 ± 0.18"}, {"measurement": "difference in log2 fold change of viability", "setting": "[1]", "result": -0.0931}]}, {"compound": "C=CC(=O)Nc1cccc(Nc2nc(Nc3ccc(N4CCN(C(C)=O)CC4)cc3OC)ncc2C(F)(F)F)c1", "note": "[Rociletinib (CO-1686, AVL-301)]", "values": [{"measurement": "cell viability z-score within plate", "setting": "FLX1", "result": "-0.855 ± 0.71"}, {"measurement": "difference in log2 fold change of viability", "setting": "[1]", "result": -0.172}]}, {"compound": "C[S+]([O-])c1ccc(-c2nc(-c3ccc(F)cc3)c(-c3ccncc3)[nH]2)cc1", "note": "(configuration not stated)", "values": [{"measurement": "cell viability z-score within plate", "setting": "FLX1", "result": "-1.58 ± 1.1"}, {"measurement": "difference in log2 fold change of viability", "setting": "[1]", "result": -0.00802}]}, {"compound": "Cc1cc(Nc2cc(CN3CCOCC3)c3nc(C)c(Cc4ccc(Cl)cc4F)n3n2)n[nH]1", "values": [{"measurement": "cell viability z-score within plate", "setting": "FLX1", "result": "0.049 ± 0.54"}, {"measurement": "difference in log2 fold change of viability", "setting": "[1]", "result": -1.14}]}, {"compound": "C=CC(=O)Nc1cccc(Nc2nc(Nc3ccc(Oc4ccnc(C(=O)NC)c4)cc3)ncc2F)c1", "values": [{"measurement": "cell viability z-score within plate", "setting": "FLX1", "result": "0.519 ± 0.21"}, {"measurement": "difference in log2 fold change of viability", "setting": "[1]", "result": -0.452}]}, {"compound": "N#Cc1ccc2[nH]c(O)c(-c3ccc(CN4CCOCC4)cn3)c2c1", "values": [{"measurement": "cell viability z-score within plate", "setting": "FLX1", "result": "0.226 ± 0.62"}, {"measurement": "difference in log2 fold change of viability", "setting": "[1]", "result": 0.199}]}, {"compound": "CCCCCCCCc1ccc(CCC(N)(CO)CO)cc1", "note": "[Fingolimod (FTY720) HCl]", "values": [{"measurement": "cell viability z-score within plate", "setting": "FLX1", "result": "0.096 ± 0.62"}, {"measurement": "difference in log2 fold change of viability", "setting": "[1]", "result": 0.301}]}, {"compound": "NC(=O)c1ccc(N(C(N)=O)c2c(F)cccc2F)nc1-c1ccc(F)cc1F", "values": [{"measurement": "cell viability z-score within plate", "setting": "FLX1", "result": "-1.05 ± 0.15"}, {"measurement": "difference in log2 fold change of viability", "setting": "[1]", "result": 0.256}]}, {"compound": "Cc1cnc(Nc2ccc(N3CCN(C)CC3)cc2)nc1Nc1cccc(S(=O)(=O)NC(C)(C)C)c1", "values": [{"measurement": "cell viability z-score within plate", "setting": "FLX1", "result": "0.0181 ± 0.39"}, {"measurement": "difference in log2 fold change of viability", "setting": "[1]", "result": -0.303}]}, {"compound": "N#CCNC(=O)c1ccc(-c2ccnc(Nc3ccc(N4CCOCC4)cc3)n2)cc1", "note": "[Momelotinib (CYT387)]", "values": [{"measurement": "cell viability z-score within plate", "setting": "FLX1", "result": "-1.97 ± 1"}, {"measurement": "difference in log2 fold change of viability", "setting": "[1]", "result": 0.708}]}, {"compound": "C=CC(=O)Nc1ccc2ncnc(Nc3ccc(OCc4cccc(F)c4)c(Cl)c3)c2c1", "values": [{"measurement": "cell viability z-score within plate", "setting": "FLX1", "result": "0.819 ± 0.26"}, {"measurement": "difference in log2 fold change of viability", "setting": "[1]", "result": -0.53}]}, {"compound": "COc1cc2c(c(OC)c1OC)-c1c(cc3c(c1OC)OCO3)CC(C)C(C)C2", "note": "(configuration not stated) [Schisandrin B (Sch B)]", "values": [{"measurement": "cell viability z-score within plate", "setting": "FLX1", "result": "0.407 ± 0.2"}, {"measurement": "difference in log2 fold change of viability", "setting": "[1]", "result": 0.277}]}, {"compound": "FC(F)(F)c1ccc(/C=C/c2nc(COc3ccc(CCCCn4ccnn4)cc3)co2)cc1", "note": "[Mubritinib (TAK 165)]", "values": [{"measurement": "cell viability z-score within plate", "setting": "FLX1", "result": "-0.952 ± 0.95"}, {"measurement": "difference in log2 fold change of viability", "setting": "[1]", "result": 0.102}]}, {"compound": "C[C@@H](Oc1cc(-c2cnn(C3CCNCC3)c2)cnc1N)c1c(Cl)ccc(F)c1Cl", "values": [{"measurement": "cell viability z-score within plate", "setting": "FLX1", "result": "0.281 ± 0.54"}, {"measurement": "difference in log2 fold change of viability", "setting": "[1]", "result": -0.703}]}, {"compound": "CCc1ccc(/C=C2/SC(=S)NC2=O)cc1", "values": [{"measurement": "cell viability z-score within plate", "setting": "FLX1", "result": "0.872 ± 0.44"}, {"measurement": "difference in log2 fold change of viability", "setting": "[1]", "result": 0.116}]}, {"compound": "CCCCCCCCCCCCc1ccc(S(=O)(=O)Nc2nncs2)cc1", "values": [{"measurement": "cell viability z-score within plate", "setting": "FLX1", "result": "1.17 ± 0.77"}, {"measurement": "difference in log2 fold change of viability", "setting": "[1]", "result": 0.132}]}, {"compound": "O=C1NC(=O)C(c2ccccc2[N+](=O)[O-])=C1Nc1ccc(O)c(Cl)c1", "values": [{"measurement": "cell viability z-score within plate", "setting": "FLX1", "result": "0.229 ± 0.58"}, {"measurement": "difference in log2 fold change of viability", "setting": "[1]", "result": -0.00686}]}]}
